In PubChem BioAssay (Tox21):
Values joined by “and” are separate entries in the source; they are usually repeats but may differ in a detail not shown here. Equal entries are not always repeated. Records with an inconclusive call do not appear. Active and inactive are the calls of the source. The call rests on the fitted dose curve; in most records, active means well fitted curve in the direction sought with a large enough effect in the repeat runs; inconclusive means weak or mixed curves; inactive means no such curve, though single readings can be large; an effect the other way counts as inactive or inconclusive.

Assay: qHTS RealTime-Glo MT Cell Viability Assay in HepG2 cells - 8 hour (AID 1224873); further: nearly all actives have a fitted effect of over 55% in size
Settings: RealTime-Glo luminescence; series mostly up to 76.8 µM; viability change, negative = cytotoxic: at the top concentration
Method in brief: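 HepG2 cells (600/well) mixed with RealTime-Glo MT reagent, settled 5 h at 37 C/5% CO2 before compound addition. Nonlytic NanoLuc luminescence from viable-cell prosubstrate reduction read repeatedly during 40 h treatment at 37 C.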
On the % scale 0 is the no-effect control and ±100 the full control effect.

Compound	Potency	viability change, negative = cytotoxic
NC(=O)NNc1ccccc1	inactive	
O=C(c1cc(O)c(O)c(O)c1)c1ccc(O)c(O)c1O		-22.1% [at 35.3 µM] (inactive)
O=C(Oc1ccccc1)c1ccc(O)cc1	inactive	
CCc1ccccc1O	inactive	
Cc1cc(O)cc(C)c1Cl	inactive	
CCOC(=O)/C=C\C(=O)OCC	inactive	
CC1=C(CC(=O)O)c2cc(F)ccc2/C1=C\c1ccc(S(C)=O)cc1 (stereo unspecified)	inactive	
Nc1cc(-c2ccncc2)c[nH]c1=O	inactive	
CCCCCCCCCCC=CC1CC(=O)OC1=O (stereo unspecified)	inactive	
C=CC(=O)OCCCCCCCC(C)C	inactive	
CCCCOCCOCCOC(=O)CCCCC(=O)OCCOCCOCCCC	inactive	
O=C(O)c1ccc([N+](=O)[O-])cc1	inactive	
CC1(C)CC(N=C=O)CC(C)(CN=C=O)C1 (stereo unspecified)	inactive	
NC(=O)/N=N/C(N)=O	inactive	
CNC[C@H](O)[C@@H](O)[C@H](O)[C@H](O)CO	inactive	
CC(=O)Nc1ccc(C(=O)O)cc1	inactive	
O=C1O[C@H](CO)[C@@H](O)[C@H](O)[C@H]1O	inactive	
C=C(C)C(=O)OCCCCCC	inactive	

Assay: qHTS RealTime-Glo MT Cell Viability Assay in HEK293 cells - 40 hour (AID 1224874); further: nearly all actives have a fitted effect of over 50% in size; further: potency means the concentration at half of the fitted maximal effect
Settings: RealTime-Glo luminescence; max response: active compounds read low
Method in brief: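 HEK293 + NanoLuc + prosubstrate, 600 cells/well; 5 h, 37 C/5% CO2; compound 23 nL in DMSO by pintool; 37 C; luminescence read at 0, 8, 16, 24, 32 and 40 h time points.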

Compound	max response	Potency
CC1=C(/C=C/C(C)=C/C=C/C(C)=C/CO)C(C)(C)CCC1	-27.5% (inactive) and -20.7% (inactive)	
COC(=O)c1ccccc1O	-1.26% (inactive) and 16.9% (inactive)	
Oc1ccc2ccccc2c1N=Nc1ccccc1	32.3% (inactive)	
C[C@@H](O)[C@H]1C(=O)N2C(C(=O)O)=C(S[C@@H]3CN[C@H](C(=O)N(C)C)C3)[C@H](C)[C@H]12	2.43% (inactive) and 4.85% (inactive)	
C=C1CC[C@H](O)CC1=C/C=C1\CCC[C@]2(C)[C@@H]([C@H](C)/C=C/[C@H](C)C(C)C)CC[C@@H]12		48.5 µM (active) and 49 µM (active)
CCc1ccc(O)cc1	3.14% (inactive) and 3.17% (inactive)	
OCC#CCO	0.572% (inactive) and 1.12% (inactive)	
COCC(=O)O	0.194% (inactive) and 4.44% (inactive)	
CC1=CC[C@H]2C[C@@H]1C2(C)C	0.867% (inactive) and -1.12% (inactive)	
CC(C)(C)C1CCC(O)CC1 (stereo unspecified)	-21.7% (inactive) and -6.15% (inactive)	
CC#C[C@]1(O)CC[C@H]2[C@@H]3CCC4=CC(=O)CCC4=C3[C@@H](c3ccc(N(C)C)cc3)C[C@@]21C		49 µM (active)
S=c1nc[nH]c2nc[nH]c12		16.9 µM (active)
O=C(Cl)c1c(Cl)c(Cl)c(C(=O)Cl)c(Cl)c1Cl	8.71% (inactive) and 13.6% (inactive)	
Nc1nc2ncc(CNc3ccc(C(=O)N[C@@H](CCC(=O)O)C(=O)O)cc3)nc2c(=O)[nH]1	21.4% (inactive) and 0.94% (inactive)	
CC1Cc2ccccc2N1NC(=O)c1ccc(Cl)c(S(N)(=O)=O)c1 (stereo unspecified)	3.11% (inactive) and -9.79% (inactive)	
C=C(C)C(=O)OCC(CC)(COC(=O)C(=C)C)COC(=O)C(=C)C	2.46% (inactive) and 6.81% (inactive)	
CCCCCCCCCCCCOCC1CO1 (stereo unspecified)	-10.9% (inactive) and -25.4% (inactive)	

Compound	max response	Potency
CC(C)n1c(/C=C/[C@@H](O)C[C@@H](O)CC(=O)O)c(-c2ccc(F)cc2)c2ccccc21	-22.2% (inactive) and 0.258% (inactive)	
NC(=O)NNc1ccccc1	15.8% (inactive) and 8.69% (inactive)	
O=C(Oc1ccccc1)c1ccc(O)cc1	-21.6% (inactive) and -15.5% (inactive)	
CCc1ccccc1O	-2.02% (inactive)	
Cc1cc(O)cc(C)c1Cl	-8.32% (inactive) and -0.996% (inactive)	
CCOC(=O)/C=C\C(=O)OCC	0.421% (inactive) and 21.2% (inactive)	
Nc1cc(-c2ccncc2)c[nH]c1=O	-8.6% (inactive) and 7.61% (inactive)	
CCCCCCCCCCC=CC1CC(=O)OC1=O (stereo unspecified)	0.806% (inactive) and -0.583% (inactive)	
C=CC(=O)OCCCCCCCC(C)C	4.58% (inactive) and 25.2% (inactive)	
CCCCOCCOCCOC(=O)CCCCC(=O)OCCOCCOCCCC	3.67% (inactive) and 5.42% (inactive)	
O=C(O)c1ccc([N+](=O)[O-])cc1	2.62% (inactive) and 0.789% (inactive)	
NC(=O)/N=N/C(N)=O	1.69% (inactive) and 1.16% (inactive)	
CNC[C@H](O)[C@@H](O)[C@H](O)[C@H](O)CO	8.02% (inactive) and 0.166% (inactive)	
CC(=O)Nc1ccc(C(=O)O)cc1	0.373% (inactive) and -0.782% (inactive)	
O=C1O[C@H](CO)[C@@H](O)[C@H](O)[C@H]1O	1.84% (inactive) and 0.71% (inactive)	
C=C(C)C(=O)OCCCCCC	7.72% (inactive) and -0.816% (inactive)	
